Test results: PubChem BioAssay (EPA / NIEHS)
“And” between values parts separate entries of the source, which are not always exact repeats. Identical values can stand only once. Inconclusive results are not listed. Some structures have more than one record in an assay (separate samples or runs), and their calls can disagree. The source made the active and inactive calls. The calls were made as follows, unless noted: active = hit-call score of the fitted dose curve at least 0.9, where 1 is the maximum; inconclusive = response in the unintended direction; inactive = score below 0.9.

Key:
[1] = target: human Peroxisome Proliferator-activated Receptor delta (PPARd), PPARD (gene 5467) (UniProt Q03181); test: ATG_PPARd_TRANS: Attagene TRANS-FACTORIAL HepG2 Assay for human Peroxisome Proliferator-activated Receptor delta (PPARd) (AID 2283002)
Method in brief: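 Cell-based TRANS reporter: HepG2, transient MRTU transfection, 24 h exposure. Readout = reporter mRNA (RT-PCR/CE, 6-FAM). Gain-of-signal fit vs DMSO control.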

[2] = read-out: Intercellular Adhesion Molecule 1 (ICAM1), ICAM1 (gene 3383); test: BSK_3C_ICAM1: BioMAP Diversity Plus: 3C Assay for Intercellular Adhesion Molecule 1 (ICAM1) Biomarker Activity (AID 2283003; active = hit-call score of the fitted dose curve at least 0.9, where 1 is the maximum; inactive = score below 0.9); settings: primary human endothelial cells (HUVEC); actives raise or lower the signal
Method in brief: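 Primary human umbilical vein endothelial cells in the BioMAP 3C system were exposed to chemicals for 24 h, then ICAM-1 was quantified by ELISA. Activity was fitted bidirectionally against the DMSO negative control baseline.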

[3] = target: human Retinoic Acid Receptor beta (RARb), RARB (gene 5915) (UniProt P10826); test: ATG_RARb_TRANS: Attagene TRANS-FACTORIAL HepG2 Assay for human Retinoic Acid Receptor beta (AID 2283004)
Method in brief: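 HepG2, transient MRTU transfection, NR–Gal4 chimera, 24 h treatment; RT-PCR plus CE fluorescence detection of reporter mRNA; gain of signal vs DMSO.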

[4] = BSK_3C_Proliferation: Cell Proliferation Assessment in the BioMAP Diversity Plus: 3C Assay (AID 2283006; active = hit-call score of the fitted dose curve at least 0.9, where 1 is the maximum; inactive = score below 0.9;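 as to AC50: potency may reflect either rise or fall in cell number versus DMSO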); settings: primary human endothelial cells (HUVEC)
Method in brief: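 Human umbilical vein endothelial cells were grown sub-confluent and exposed to chemical for 48 h, then fixed with 10% TCA and stained with 0.1% sulforhodamine B; absorbance at 560 nm gave relative cell number, fitted bidirectionally against DMSO baseline.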

[5] = target: Peroxisome proliferator-activated receptor gamma (Homo sapiens) (UniProt P37231); test: ATG_PPARg_TRANS: Attagene TRANS-FACTORIAL HepG2 Assay for human Peroxisome Proliferator-activated Receptor-gamma (PPARg) (AID 2283007)
Method in brief: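 Read-out: reporter mRNA induction, detected by fluorescence after RT-PCR and capillary electrophoresis. Transiently transfected human HepG2 liver cells carrying a chimeric NR-Gal4 construct were dosed for 24 h; activity was fitted upward relative to DMSO.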

[6] = target: human RAR-related Orphan Receptor gamma (RORg), RORC (gene 6097) (UniProt P51449); test: ATG_RORg_TRANS: Attagene TRANS-FACTORIAL HepG2 Assay for human RAR-related Orphan Receptor gamma (RORg) (AID 2283011)
Method in brief: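 Activity is scored as increase in GAL4-UAS reporter mRNA over DMSO, detected by fluorescent RT-PCR and capillary electrophoresis in HepG2 cells transiently expressing a RORg-Gal4 chimera, 24 h after dosing.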

[7] = target: Nuclear receptor subfamily 1 group I member 2 (Homo sapiens) (UniProt O75469); test: ATG_PXR_TRANS: Attagene TRANS-FACTORIAL HepG2 Assay for human Pregnane X Receptor (PXR) (AID 2283008)
Method in brief: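 Measures mRNA induction of a GAL4-UAS-driven reporter in human HepG2 cells transiently expressing PXR fused to Gal4, following 24 h treatment. DMSO served as negative control and baseline.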

[8] = target: human Retinoic Acid Receptor gamma (RARg), RARG (gene 5916) (UniProt P13631); test: ATG_RARg_TRANS: Attagene TRANS-FACTORIAL HepG2 Assay for human Retinoic Acid Receptor gamma (RARg) (AID 2283009)
Method in brief: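 HepG2 cells transiently transfected with multiplexed reporter units expressing chimeric RARg-GAL4 and GAL4-UAS-driven reporters; 24 h compound exposure. Reporter mRNA quantified by RT-PCR with fluorescent labelling and capillary electrophoresis; gain-of-signal fitted relative to DMSO baseline.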

[9] = target: Retinoic acid receptor alpha (Homo sapiens) (UniProt P10276); test: ATG_RARa_TRANS: Attagene TRANS-FACTORIAL HepG2 Assay for human Retinoic Acid Receptor alpha (RARa) (AID 2283005)
Method in brief: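 Reporter transcripts, measured by RT-PCR with fluorescent labeling and capillary electrophoresis after 24 h dosing, reflect activity of an exogenous human RARa–GAL4 fusion in transiently transfected HepG2. Fitted for increase relative to DMSO.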

[10] = target: human RAR-related Orphan Receptor beta (RORb), RORB (gene 6096) (UniProt Q92753); test: ATG_RORb_TRANS: Attagene TRANS-FACTORIAL HepG2 Assay for human RAR-related Orphan Receptor beta (RORb) (AID 2283010)
Method in brief: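 HepG2 cells were transiently transfected with multiplexed GAL4-UAS reporter units expressing chimeric nuclear receptor–GAL4 proteins, then dosed for 24 h. Reporter mRNA was quantified by RT-PCR with fluorescent labelling and capillary electrophoresis; gain of signal was fitted relative to DMSO.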

Measured: AC50

Chain of human Retinoic Acid Receptor beta (RARb), RARB (gene 5915) (P10826 whole entry, looked up, the tested form may be a part): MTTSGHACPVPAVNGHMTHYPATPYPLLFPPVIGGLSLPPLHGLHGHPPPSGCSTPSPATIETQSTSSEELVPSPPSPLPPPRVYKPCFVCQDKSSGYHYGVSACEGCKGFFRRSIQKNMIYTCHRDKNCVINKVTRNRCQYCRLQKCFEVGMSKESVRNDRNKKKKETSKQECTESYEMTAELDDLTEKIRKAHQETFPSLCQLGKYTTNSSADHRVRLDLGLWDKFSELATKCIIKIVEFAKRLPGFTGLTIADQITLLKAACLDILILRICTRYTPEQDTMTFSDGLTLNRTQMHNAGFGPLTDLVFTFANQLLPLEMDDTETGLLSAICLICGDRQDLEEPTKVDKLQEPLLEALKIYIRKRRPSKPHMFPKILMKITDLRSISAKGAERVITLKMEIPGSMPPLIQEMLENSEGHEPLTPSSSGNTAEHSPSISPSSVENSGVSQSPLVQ
Chain of human RAR-related Orphan Receptor gamma (RORg), RORC (gene 6097) (P51449 whole entry, looked up, the tested form may be a part): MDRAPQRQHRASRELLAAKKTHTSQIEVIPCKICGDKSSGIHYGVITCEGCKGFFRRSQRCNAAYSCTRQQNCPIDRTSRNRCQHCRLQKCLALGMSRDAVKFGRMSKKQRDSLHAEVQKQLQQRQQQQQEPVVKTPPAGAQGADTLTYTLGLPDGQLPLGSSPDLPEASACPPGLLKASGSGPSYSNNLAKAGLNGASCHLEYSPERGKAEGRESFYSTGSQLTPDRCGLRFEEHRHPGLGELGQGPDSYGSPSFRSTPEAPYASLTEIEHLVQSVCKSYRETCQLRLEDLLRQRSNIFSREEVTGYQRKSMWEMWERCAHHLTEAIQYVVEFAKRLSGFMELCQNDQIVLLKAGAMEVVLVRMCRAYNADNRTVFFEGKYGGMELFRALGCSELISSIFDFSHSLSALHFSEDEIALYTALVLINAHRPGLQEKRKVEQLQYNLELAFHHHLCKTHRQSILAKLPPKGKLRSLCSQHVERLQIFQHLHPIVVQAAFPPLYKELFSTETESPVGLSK
Chain of human Peroxisome Proliferator-activated Receptor delta (PPARd), PPARD (gene 5467) (Q03181 whole entry, looked up): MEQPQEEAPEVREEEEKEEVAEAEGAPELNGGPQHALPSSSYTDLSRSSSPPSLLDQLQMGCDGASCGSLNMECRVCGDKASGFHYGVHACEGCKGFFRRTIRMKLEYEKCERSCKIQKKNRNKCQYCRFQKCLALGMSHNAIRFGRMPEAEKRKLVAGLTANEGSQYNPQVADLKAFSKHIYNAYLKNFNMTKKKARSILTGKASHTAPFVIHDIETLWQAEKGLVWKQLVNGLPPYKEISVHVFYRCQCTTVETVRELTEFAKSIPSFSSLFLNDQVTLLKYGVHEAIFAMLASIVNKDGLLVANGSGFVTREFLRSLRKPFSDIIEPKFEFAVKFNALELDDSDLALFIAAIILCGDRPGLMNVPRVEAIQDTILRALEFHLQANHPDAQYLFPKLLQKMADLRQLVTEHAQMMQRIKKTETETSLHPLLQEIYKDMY
Chain of Nuclear receptor subfamily 1 group I member 2 (Homo sapiens) (O75469 whole entry, looked up, the tested form may be a part): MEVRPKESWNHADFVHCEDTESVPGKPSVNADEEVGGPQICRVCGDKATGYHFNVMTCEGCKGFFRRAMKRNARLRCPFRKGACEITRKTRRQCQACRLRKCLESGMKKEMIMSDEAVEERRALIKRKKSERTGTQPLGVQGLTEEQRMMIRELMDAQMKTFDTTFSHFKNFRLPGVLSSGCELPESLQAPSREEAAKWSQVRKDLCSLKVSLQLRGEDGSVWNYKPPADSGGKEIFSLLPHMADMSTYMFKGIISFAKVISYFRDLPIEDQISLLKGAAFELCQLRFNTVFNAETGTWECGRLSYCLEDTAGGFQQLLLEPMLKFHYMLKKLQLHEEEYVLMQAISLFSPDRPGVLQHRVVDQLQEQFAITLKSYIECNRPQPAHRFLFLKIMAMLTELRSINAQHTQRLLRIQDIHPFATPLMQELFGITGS
Chain of human RAR-related Orphan Receptor beta (RORb), RORB (gene 6096) (Q92753 whole entry, looked up, the tested form may be a part): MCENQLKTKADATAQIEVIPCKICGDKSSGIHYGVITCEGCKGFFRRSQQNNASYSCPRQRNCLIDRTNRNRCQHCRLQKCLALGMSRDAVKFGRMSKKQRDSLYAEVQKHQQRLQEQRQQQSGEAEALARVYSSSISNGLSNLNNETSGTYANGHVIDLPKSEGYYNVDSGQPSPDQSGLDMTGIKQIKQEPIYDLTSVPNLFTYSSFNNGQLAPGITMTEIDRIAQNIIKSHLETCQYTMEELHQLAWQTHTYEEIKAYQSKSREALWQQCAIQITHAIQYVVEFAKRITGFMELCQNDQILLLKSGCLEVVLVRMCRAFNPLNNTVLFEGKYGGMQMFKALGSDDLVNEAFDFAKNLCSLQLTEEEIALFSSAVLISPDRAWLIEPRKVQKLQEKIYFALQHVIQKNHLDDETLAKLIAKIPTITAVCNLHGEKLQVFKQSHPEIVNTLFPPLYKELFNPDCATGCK
Chain of human Retinoic Acid Receptor gamma (RARg), RARG (gene 5916) (P13631 whole entry, looked up, the tested form may be a part): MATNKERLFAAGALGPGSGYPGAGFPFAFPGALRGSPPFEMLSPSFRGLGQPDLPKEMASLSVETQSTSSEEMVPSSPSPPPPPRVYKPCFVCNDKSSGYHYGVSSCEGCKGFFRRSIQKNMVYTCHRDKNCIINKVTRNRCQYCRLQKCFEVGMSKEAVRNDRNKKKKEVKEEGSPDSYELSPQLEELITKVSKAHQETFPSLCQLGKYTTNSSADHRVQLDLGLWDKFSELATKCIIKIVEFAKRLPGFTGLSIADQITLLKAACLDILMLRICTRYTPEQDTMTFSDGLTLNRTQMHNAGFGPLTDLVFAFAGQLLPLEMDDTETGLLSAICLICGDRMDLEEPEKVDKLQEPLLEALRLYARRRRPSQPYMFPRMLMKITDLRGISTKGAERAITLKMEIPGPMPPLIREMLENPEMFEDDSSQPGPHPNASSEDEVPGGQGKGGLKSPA
Chain of Retinoic acid receptor alpha (Homo sapiens) (P10276 whole entry, looked up, the tested form may be a part): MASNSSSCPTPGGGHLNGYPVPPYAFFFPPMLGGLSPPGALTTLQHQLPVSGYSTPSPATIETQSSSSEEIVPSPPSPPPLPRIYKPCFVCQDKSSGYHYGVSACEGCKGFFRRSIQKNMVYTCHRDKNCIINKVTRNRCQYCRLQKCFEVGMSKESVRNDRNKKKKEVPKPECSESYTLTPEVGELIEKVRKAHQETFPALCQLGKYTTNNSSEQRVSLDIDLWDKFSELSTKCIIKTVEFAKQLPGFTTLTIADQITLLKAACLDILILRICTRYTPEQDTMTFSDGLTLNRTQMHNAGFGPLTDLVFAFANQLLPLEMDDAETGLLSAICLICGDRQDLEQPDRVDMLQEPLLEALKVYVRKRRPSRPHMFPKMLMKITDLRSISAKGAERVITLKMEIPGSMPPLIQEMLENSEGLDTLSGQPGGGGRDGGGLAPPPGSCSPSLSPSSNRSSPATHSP
Chain of Peroxisome proliferator-activated receptor gamma (Homo sapiens) (P37231 whole entry, looked up, the tested form may be a part): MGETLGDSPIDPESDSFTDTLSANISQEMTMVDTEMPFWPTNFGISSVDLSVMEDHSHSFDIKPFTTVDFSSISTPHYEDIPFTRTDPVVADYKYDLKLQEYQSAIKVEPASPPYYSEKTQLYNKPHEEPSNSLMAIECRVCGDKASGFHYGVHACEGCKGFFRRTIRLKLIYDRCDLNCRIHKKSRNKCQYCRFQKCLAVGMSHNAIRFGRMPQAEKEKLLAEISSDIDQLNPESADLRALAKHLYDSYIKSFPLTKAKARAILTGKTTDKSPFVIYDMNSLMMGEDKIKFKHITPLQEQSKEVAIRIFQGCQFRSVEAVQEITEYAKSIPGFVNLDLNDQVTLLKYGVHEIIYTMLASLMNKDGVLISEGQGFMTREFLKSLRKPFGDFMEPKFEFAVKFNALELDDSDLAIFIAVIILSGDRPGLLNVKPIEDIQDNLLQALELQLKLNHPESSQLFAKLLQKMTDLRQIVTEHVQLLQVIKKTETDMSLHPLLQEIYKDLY

CC(=O)OC1CC(C)OC(C)O1 (configuration not stated)
inactive: [1] | [2] | [3] | [4] | [5] | [6]

O=C1CCCCC1
inactive: [1] | [2] | [4] | [5] | [6]

CC(C)(O)c1ccc(CNC(=O)c2cccnc2Oc2ccc(F)cc2)cc1
active: [7] 2.33 µM
inactive: [1] | [3] | [4] | [8]

CC(=O)OCC(COC(C)=O)OC(C)=O
inactive: [1] | [2] | [4]

NC1CCCCC1
not listed: [2] | [3] | [5]
inactive: all other assays above

C=CCCCCCCCCCCCC
inactive: [1] | [2] | [4] | [5] | [7]

CO[C@@H]1COCC[C@@H]1N[C@@H]1CC[C@@](C(=O)N2CCc3ncc(C(F)(F)F)cc3C2)(C(C)C)C1
inactive: [1] | [2] | [4] | [5] | [7] | [6]

Nc1nc(Cl)nc2c1ncn2[C@H]1C[C@H](O)[C@@H](CO)O1
inactive: [1] | [2] | [7]
active: [4] 0.147 µM

COc1ccc(C(=O)Nc2nc3ccccc3c(NCc3ccccc3)c2C#N)cc1
inactive: [1] | [2] | [10] | [6]
active: [4] 9.43 µM | [5] 1.45 µM | [7] 0.585 µM

CC(=O)[C@@]1(O)CC[C@H]2[C@@H]3CCC4=CC(=O)CC[C@]4(C)[C@H]3CC[C@@]21C
inactive: [1] | [2] | [4] | [7] | [6]

NC(=Nc1ccccc1)Nc1ccccc1
inactive: [1] | [2] | [4] | [5] | [7]

CC(C)OC(=O)C(C)(C)Oc1ccc(C(=O)c2ccc(Cl)cc2)cc1
active: [4] 15.8 µM | [7] 5.53 µM
inactive: [1] | [2] | [6]

CCC(C)N(C)C(=O)c1cc2ccccc2c(-c2ccccc2Cl)n1 (configuration not stated)
inactive: [1] | [2] | [5] | [7] | [6]
active: [4] 8.77 µM

CC1(C)C(=O)NC(=O)N1CO
inactive: [1] | [2]
active: [4] 5.5 µM

CCCCCCC(CCCCCCCCCCC(=O)OCC(COC(C)=O)OC(C)=O)OC(C)=O (configuration not stated)
inactive: [1] | [2] | [7]
active: [4] 10 µM | [5] 50 µM

CCCCCCCCCCCCCCCCO
not listed: [3] | [7] | [8]
inactive: all other assays above

O=C(O)c1[nH]n(-c2ccc(S(=O)(=O)O)cc2)c(=O)c1N=Nc1ccc(S(=O)(=O)O)cc1
inactive: [1] | [2] | [4] | [10]

NC=O
not listed: [5] | [6]
inactive: all other assays above

COC(=O)[C@H]1[C@H]2C[C@@H]3c4[nH]c5cc(OC)ccc5c4CCN3C[C@H]2C[C@@H](OC(=O)c2cc(OC)c(OC)c(OC)c2)[C@@H]1OC
inactive: [1] | [2] | [5]
active: [4] 16.9 µM

CC(=O)O[C@]1(C(C)=O)CC[C@H]2[C@@H]3C=C(Cl)C4=CC(=O)[C@@H]5C[C@@H]5[C@]4(C)[C@H]3CC[C@@]21C
inactive: [1] | [5] | [7] | [6]
active: [1] 100 µM | [4] 29.5 µM

CC(C)c1cccc(C(C)C)c1
inactive: [1] | [2] | [3] | [4] | [7]

CN(C)C(=O)NC1(c2ccccc2)CCN(CCC[C@]2(c3ccc(Cl)c(Cl)c3)CCCN(C(=O)c3ccccc3)C2)CC1
inactive: [1] | [2] | [6]
active: [4] 6.94 µM | [5] 5.21 µM | [7] 0.554 µM

O=C(O)c1cccnc1
not listed: [3] | [8] | [9]
inactive: all other assays above

CCc1nc(N)nc(N)c1-c1ccc(Cl)cc1
inactive: [1] | [2] | [4] | [5] | [7]

CCN(CC)CCOc1ccc(C(=C(Cl)c2ccccc2)c2ccccc2)cc1
active: [2] 13.7 µM | [4] 2.92 µM
not listed: [7] | [10]
inactive: all other assays above

CN(C)C(=O)NC1(c2ccccc2)CCN(CC[C@@]2(c3ccc(F)c(F)c3)CN(C(=O)c3ccccc3)CCO2)CC1
inactive: [1] | [2] | [4] | [5]
active: [7] 1.13 µM

CCCCCCC(C=O)=Cc1ccccc1
inactive: [1] | [3] | [7] | [10]
active: [4] 31.8 µM | [5] 27.4 µM and 6.91 µM | [7] 100 µM

CCCCCCCCCC[N+](C)(C)[O-]
inactive: [1] | [2] | [4] | [5] | [7]

O=C(Oc1ccccc1)c1cccc(C(=O)Oc2ccccc2)c1
active: [4] 15.2 µM | [5] 60.4 µM
inactive: [1] | [3] | [6]

O=[Si]=O
not listed: [1] | [6]
inactive: all other assays above

O=NO
inactive: [2] | [3] | [4] | [7] | [10]
